Data as given in PubChem BioAssay (NCI).
About 83,000 compounds went through this panel and 20% of them were active in at least one assay; those are over-represented in the sample as a whole.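 How to read the values: 0–100, growth inhibition (40 = 60% inhibited); 0, no net growth; -100 to 0, cell death (-40 = 40% of starting cells died; -100 = all dead).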 Values without a mark were called inactive. Calls of active or inactive are those of the source. How the source made its calls: active means growth percent below 10; inactive means the rest.

Legend:
Test in all cases: NCI-60 one-dose screen, 48 h (100 = growth as untreated, 0 = no growth, -100 = all killed)
Settings in all cases: 10 µM
NCI-H23 lung = test system: NCI-H23 lung
NCI-H226 lung = test system: NCI-H226 lung
HOP-62 NSCLC = test system: HOP-62 NSCLC
NCI-H460 lung = test system: NCI-H460 lung
HOP-92 NSCLC = test system: HOP-92 NSCLC
NCI-H522 lung = test system: NCI-H522 lung
A549/ATCC NSCLC = test system: A549/ATCC NSCLC
786-0 renal = test system: 786-0 renal
COLO 205 colon = test system: COLO 205 colon

Compound	growth (NCI-H23 lung)	growth (NCI-H226 lung)	growth (HOP-62 NSCLC)	growth (NCI-H460 lung)	growth (HOP-92 NSCLC)	growth (NCI-H522 lung)	growth (A549/ATCC NSCLC)	growth (786-0 renal)	growth (COLO 205 colon)
COc1ccc(/C=C/C(=O)C(=O)/C=C/c2ccc(OC)c(OC)c2)cc1OC	21.6%	38.9%	93.2%	51.7%	109%	47.8%	69.9%	3.43% (active)	-20.8% (active)
N#Cc1c(-c2ccc(Cl)cc2)csc1NC(=O)Nc1ccc(Cl)c(C(F)(F)F)c1	15.8%	8.81% (active)	14.5%	2.11% (active)	-9.88% (active)	-12.8% (active)	18.3%	35.9%	-30.4% (active)
CC(C)(C)c1ccc(S(=O)(=O)Oc2ccc(NC(=O)C3CCCCC3)cc2)cc1	23%	45.4%	88.7%	44.2%	39.6%	25.4%	41.5%	55.4%	32.4%
CN1CCN(CCC(=O)Nc2cccc(-n3cc(-c4ccncc4)c(-c4ccc(Cl)c(O)c4)n3)c2)CC1	46.4%	66.6%	53.7%	13.4%	27.9%	16.9%	30.2%	32.2%	12.8%
O=C(NCCNC(=O)c1ccc(F)cc1)Nc1ccc(-n2cc(-c3ccncc3)c(-c3ccc(Cl)c(O)c3)n2)cc1	6.86% (active)	24.2%	22.9%	-0.482% (active)	-19% (active)	-29.2% (active)	12.4%	-11.1% (active)	-80.8% (active)
CCN(CC)CCCOc1cccc2c1C(=O)c1cccc(OCCCN(CC)CC)c1C2=O	38.2%	42.8%	48.1%	16.5%	21.2%	43.8%	22.3%	40.8%	-12% (active)
COc1ccc(-c2cc(-c3ccccc3)nc(SCCCCCCC(=O)NO)n2)cc1	50.9%	72.3%	57.2%	36%	49.3%	18.8%	50.1%	79.8%	44.8%
NS(=O)(=O)c1ccc(N2N=C(c3ccccc3)CCC2=O)cc1	95.4%	120%	95.8%	102%	97.7%	85.7%	93.6%	82.7%	156%
C/C=C/C1=CN2C(=O)c3cc(OC4OC(C)C(NC)C(C)(O)C4O)c(C)c(O)c3N=C[C@@H]2C1 (some centres not stated)	-43.7% (active)	3.31% (active)	-7% (active)	-13.8% (active)	-17.8% (active)	-28.5% (active)	5.24% (active)	-25% (active)	-49.2% (active)
O=C(Nc1ccc(F)cc1)c1cc2ccccc2cc1O	61.8%	74.2%	78.7%	80.5%	2.82% (active)	56.5%	75.8%	93.5%	95.5%
O=[N+]([O-])c1ccc2ncccc2c1Cl	86.7%	109%	44.5%	93.1%	99%	41.3%	99.9%	63.5%	-69.2% (active)
CC(=O)Oc1cc(OC(C)=O)c2ccccc2c1OC(C)=O	70.8%	88.4%	90%	86.6%	107%	68.2%	82.5%	103%	92.9%
COc1cc(-c2nn(-c3cccc(NC(=O)CCN4CCN(Cc5ccccc5)CC4)c3)cc2-c2ccncc2)ccc1Cl	20.8%	54%	24%	1.48% (active)	-0.56% (active)	-31.4% (active)	11.6%	-59.9% (active)	-50.9% (active)
COc1cc(Cc2cc(-c3ccccc3)n[nH]c2=O)cc(OC)c1OC	65.5%	68.5%	73%	44.5%	35.8%	52.9%	53.5%	74.3%	56.3%
Cc1cc(SC#N)cc(C(C)(C)C)c1O	93.1%	102%	100%	104%	81.7%	68.1%	81.9%	101%	101%
COc1cccc(-c2nc3sccn3c2-c2cccc(S(C)(=O)=O)c2)c1	85.4%	90.1%	105%	106%	87.3%	102%	102%	100%	114%
COc1ccc(-c2cc(-c3ccc(OC)c(OC)c3)nc(SCCCC(=O)NO)n2)cc1	-26.8% (active)	-15.3% (active)	-13.3% (active)	-4.97% (active)	-28.6% (active)	2.7% (active)	-0.0794% (active)	-20.8% (active)	-12.4% (active)
O=C(O)c1ccc(-n2cc(CNc3ccc(Oc4ccccc4)cc3)c(-c3ccccc3)n2)cc1	81.1%	99.3%	122%	90.2%	89%	84.4%	76.5%	90.6%	101%
N#Cc1c(N)nc(-c2cc(F)cc(C(F)(F)F)c2)nc1-c1ccccc1F	51.9%	30.1%	21.9%	15.2%	34.7%	68.3%	41.7%	1.27% (active)	24.7%
CCC(C)[C@H](NC(C)=O)C(=O)N[C@@H](CCCNC(=N)N)C(=O)N[C@@H](CCCCN)C(=O)N[C@@H](CC1CCC(O)CC1)C(=O)NC(C(=O)N[C@@H](CCSC)C(=O)N[C@@H](CCCNC(=N)N)C(=O)N[C@@]1(C)CCC/C=C\CCC[C@@](C)(C(=O)NC(C(=O)N[C@@H](CCC(=O)O)C(=O)N[C@@H](CC(C)C)C(=O)N[C@H](C(=O)N[C@@H](CCC(=O)O)C(N)=O)C(C)C)[C@@H](C)O)NC(=O)[C@H](CCC(N)=O)NC(=O)[C@H](CC(C)C)NC(=O)[C@H](CC(C)C)NC1=O)[C@@H](C)O (some centres not stated)	106%	108%	108%	103%	103%	102%	96.3%	98.7%	89.9%
COc1ccc(C2CC(c3cccs3)=NN2c2ccc(S(N)(=O)=O)cc2)cc1 (configuration not stated)	104%	90.7%	97.8%	84.2%	63.1%	69.6%	75.8%	96.5%	-89.6% (active)
CNC(=O)c1cn2c3c(c(N4CCN(C)CC4)c(F)cc3c1=O)OC[C@@H]2C	96.3%	93%	94.5%	103%	98.5%	90.4%	95.7%	96.2%	110%
COc1cccc(N=Nc2cccc(OC)c2)c1	86.4%	90.5%	82.6%	103%	84%	73%	83.9%	91.3%	107%
Cc1[nH]c2ccccc2c1/C=N/Nc1ncnc2sc3c(c12)CCN(CC(=O)OC(C)(C)C)C3	91.6%	98%	92.4%	98.3%	61.2%	58.4%	65%	47.1%	63.4%
COc1ccc(N=Nc2cc(OC)c(OC)c(OC)c2)cc1	77.3%	92.4%	66.9%	87.5%	79.4%	57%	73%	98.2%	87.2%
Cc1cc(CSc2ccccc2C(=O)N2CC=C(c3ccccc3)CC2)on1	89.4%	88.4%	92.2%	100%	93.4%	75.3%	94.6%	94.5%	107%
CC(=O)C1CCC2C3CC=C4CC(SC(=N)N)CCC4(C)C3CCC12C (configuration not stated)	61.8%	56.6%	82.5%	16.7%	30.2%	61.5%	47.5%	48%	-100% (active)
OC(CCN1CCCC1)(c1ccccc1)C1CCCCC1 (configuration not stated)	103%	94.3%	120%	110%	115%	102%	104%	100%	117%
